Assay outcomes as filed in PubChem BioAssay.
Compounds with a hit are over-represented: about 11% of the library has one in this group of screens.
PNC inhibitor = perinucleolar compartment assembly inhibition | PC3M PTB-GFP, PNC prevalence imaging, 16 h; stronger effect = lower value | activity change (PNC), negative = inhibition, % at 10 µM | 3.1% of 140,000 active | AID 2417;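 active = readout at or below -70, meaning at least 70% loss of cells showing the perinucleolar compartment, a nuclear body marking cancer cells; inconclusive = readout between -30 and a set limit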;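 also: plate controls were DMSO wells for no effect and camptothecin positive control wells for full effect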
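PC3M cells stably expressing PTB-GFP, 750–1000 cells/well, treated 16 h at 37 °C with compound (23 nl of library stock), in duplicate. After paraformaldehyde fixation and Hoechst stain, imaged at 20x; PNC prevalence scored by image analysis.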
ALDH1A1 inh = blocks purified human ALDH1A1 activity; P00352; 7.3% of 220,000 active; Potency, µM (doses to about 75.3 µM), inactives show at the highest dose activity, negative = inhibition, actives largely listed as inhibitors; Purified ALDH1A1, NADH fluorescence, propionaldehyde substrate;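 also: potency is read from the fitted curve at half-maximal effect; plate controls were no enzyme wells and a reference inhibitor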
RGS12 GoLoco inh = blocks human Gai1 binding to RGS12 GoLoco peptide, red readout | Potency, µM (titrated, usually from 61.6 µM), for inactives: top-dose activity, negative = inhibition, most hits filed as inhibitors | Gai1:RGS12 GoLoco peptide FP, rhodamine, 10 min | 0.44% of 230,000 active | P63096; active = well fitted inhibition curve with a large enough effect, not every such curve was filed as active; inactive = no such curve, though single readings can be large or run the other way; also: potency is read from the fitted curve at half-maximal effect; % is scaled to controls: 0 for no effect and ±100 for the full control effect; nearly all actives have a fitted effect of over 30% in size
Target sequence (P63096 whole entry, looked up): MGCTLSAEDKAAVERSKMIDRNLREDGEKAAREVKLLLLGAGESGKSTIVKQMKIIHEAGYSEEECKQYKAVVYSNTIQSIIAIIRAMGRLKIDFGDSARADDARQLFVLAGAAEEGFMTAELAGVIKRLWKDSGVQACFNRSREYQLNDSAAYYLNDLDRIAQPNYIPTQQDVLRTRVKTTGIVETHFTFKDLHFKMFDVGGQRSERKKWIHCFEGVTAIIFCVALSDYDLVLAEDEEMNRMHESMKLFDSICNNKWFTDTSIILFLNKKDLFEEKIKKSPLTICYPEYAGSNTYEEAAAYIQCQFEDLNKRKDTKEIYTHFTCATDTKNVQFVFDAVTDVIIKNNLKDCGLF
HTT aggregate = reduces HttQ103-GFP aggregates in PC12 cells | 1.1% of 220,000 active | PC12 HttQ103-GFP aggregates, Acumen cytometry, 40 h | AID 1688 | Potency, µM (titrated, usually from 46.1 µM), inactives show top-dose activity change, negative = inhibition, most hits filed as inhibitors; active = well fitted curve in the direction sought with a large enough effect; inconclusive = small, poorly fitted or top-dose-only effect, or another doubt; inactive = no such curve, though single readings can be large; an effect the other way counts as inactive or inconclusive; also: potency is read from the fitted curve at half-maximal effect; % is scaled to controls: 0 for no effect and ±100 for the full control effect; nearly all actives have a fitted effect of over 60% in size
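Inducible Q103 Huntingtin exon 1–GFP PC12 line, 1500 cells/well in phenol red free DMEM with 5% equine and 5% calf serum. Tebufenozide 100 nM induced expression; compounds titrated; aggregates quantified by cytometry.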
HTT cytoprotect = cytoprotection in Huntington HTT-Q103 PC12 cell model. 0.14% of 230,000 active. AID 1471. PC12 HTT-Q103 induced, cytoprotection, ATP luminescence, 40 h. Potency, µM (titrated, usually from 56.4 µM), for inactives: cytoprotection (ATP increase), most hits filed as activators; active = well fitted curve in the direction sought with a large enough effect; inconclusive = small, poorly fitted or top-dose-only effect, or another doubt; inactive = no such curve, though single readings can be large; an effect the other way counts as inactive or inconclusive; also: potency is read from the fitted curve at half-maximal effect; % of control where 0% means no effect; nearly all actives have a fitted effect of over 45% in size
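Huntington model: PC12 line, ecdysone-inducible HTTQ103 exon1–GFP, tebufenozide 100 nM. Test articles in a dose series. Endpoint luminescence from cellular ATP.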
HPGD inh = HPGD (human) dehydrogenase inhibition; Potency, µM, without a hit: top-dose activity change, negative = inhibition, most hits filed as inhibitors; AID 894; 4.3% of 150,000 active; P15428; purified HPGD, NADH fluorescence kinetic, PGE2 substrate; also: potency is read from the fitted curve at half-maximal effect; % is scaled to controls: 0 for no effect and ±100 for the full control effect
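NADH formation kinetics: reaction with 30 uM PGE2 and 1 mM NAD+ (final), 20 nM enzyme, Tris-HCl pH 8 with Tween 20, after 15 min compound preincubation at room temperature. Fluorescence change, last versus first of five reads.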
Active calls of the source: *; u = inconclusive; x = not tested or not shown; [ ] = another dose, or the depositor's remark. Unless noted, calls follow the shape of the dose curve; as a rule, active = well fitted inhibition curve with a large enough effect (not every such curve was filed as active); inconclusive = small, poorly fitted or top-dose-only effect, or another doubt; inactive = no such curve, though single readings can be large or run the other way.

SMILES	PNC inhibitor	ALDH1A1 inh	RGS12 GoLoco inh	HTT aggregate	HTT cytoprotect	HPGD inh
Cc1cc(C)c(C(=O)COC(=O)c2ccc([N+](=O)[O-])o2)cc1C	x	2µM*	39%	-14%	-56%	x
COC(=O)CC[C@@H](C)[C@H]1CC[C@H]2[C@H]3CC[C@H]4C[C@@H]5CC[C@@]4(C)C3(O5)[C@@H](Br)[C@@H](Br)[C@@]12C	x	x	x	x	-13%[10 µM]	x
CCN1C(=O)/C(=C/c2cccs2)N(C)C1=S	u	u	8%	11%	-12%	-22%
Nc1nc(N)c2nn(-c3ccc(C(=O)O)cc3)nc2n1	x	u	1%[14.2 µM]	x	9%[10 µM]	u
CCOC(=O)C1(C(C)C)Oc2ccccc2C(c2ccc(OC)cc2)=C1C(=O)OC (centres undefined)	x	-1%	-29%	x	x	u
c1ccc2c(c1)ncn2Cc1nnc2sc(-c3ccncc3)nn12	1	10µM*	-25%	-25%	-19%[10 µM]	7.9µM*
Cc1cc(CNC(=O)[C@H](C)[C@H]2C[C@]2(C)[C@H](NC(=O)OCc2ccccc2)c2ccccc2)nn1C	x	4µM*	2%	x	-42%	-9%
O=C(CCN1C(=O)c2ccc([N+](=O)[O-])cc2C1=O)Nc1cccc(O)c1	u	13%	5%	1%	-2%[10 µM]	-4%
CN(c1ccccc1)S(=O)(=O)c1cccc(NC(=O)Cn2cnc3c2c(=O)n(C)c(=O)n3C)c1	46	12%	x	u	20%[10 µM]	x
CCNS(=O)(=O)c1ccc(NC(=O)Nc2ccccc2OC)cc1	x	25%	-1%	-14%[9.22 µM]	-5%[10 µM]	x
Cc1noc(/C=C/Nc2ccc(F)cc2F)c1[N+](=O)[O-]	x	1.3µM*	1%	-8%	-85%	x
CC(=O)NC(c1ccc(C)cc1)c1cc([N+](=O)[O-])c2cccnc2c1O (centres undefined)	x	1%	5%	u	-65%[10 µM]	x
O=C1CC(N2CCC(Cc3ccccc3)CC2)C(=O)N1CCc1ccccc1 (centres undefined)	28	2.2µM*	-10%	-31%	8%[10 µM]	-17%
O=C(c1ccc2c(c1)OCO2)N1CCC2(CC1)Oc1ccc(F)cc1C(=O)C21CC(c2ccccc2)=NO1 (centres undefined)	x	x	7%	0%[9.22 µM]	14%[10 µM]	x
O=[N+]([O-])c1ccccc1-c1cc(-c2ccccc2O)n[nH]1	-83*	u	-6%	8%	11%[10 µM]	13µM*
O=C(CSc1nc2c(c(=O)[nH]1)CCC2)Nc1cccc(Cl)c1	-1	0%	-4%	22%	-18%	14µM*
COc1ccc(-n2cnc3cc(NS(=O)(=O)c4ccccc4)ccc32)cc1	-5	u	-7%	u	14%[10 µM]	11µM*
O=C(Cn1nc(-c2ccccc2F)ccc1=O)Nc1ccc(S(=O)(=O)N2CCCCCC2)cc1	9	u	19%	0%	3%[10 µM]	32µM*
Brc1ccccc1-c1nnc(COc2ncnc3ccccc23)o1	x	x	12%	-18%[9.22 µM]	15%[10 µM]	x
COc1ccc(-c2nc3c(=O)n(C)c(=O)[nH]c3n2CCc2ccccc2)cc1	27	u	14%	-5%	-18%	u
O=C1CC(N2CCC(O)CC2)C(=O)N1c1ccc(Br)cc1 (centres undefined)	11	22µM*	4%	-6%	-4%	-9%
CC(=O)c1ccc(NC(=O)C(C)OC(=O)c2ccc(NS(=O)(=O)c3ccc(F)c(F)c3)cc2)cc1 (centres undefined)	-100*	-11%	-2%	9%	x	-11%
CS(=O)(=O)Nc1ccc([N+](=O)[O-])cc1OC1CCCCC1	x	22µM*	5%	x	5%	-28%
CCOC(=O)c1sc(/N=C/c2c(C)[nH]n(-c3ccccc3)c2=O)c(C#N)c1C	-112*	-4%	-1%	9%	-4%	-19%
COc1cccc(OCCCOc2ccc([N+](=O)[O-])cc2Cl)c1	-16	-6%	3%	-28%	7%	18µM*
O=C(CC(=O)c1ccccc1O)c1ccc(F)cc1	20	-6%	7%	u	12%[10 µM]	18µM*
COc1cc(NC(=S)Nc2ncccc2C)cc(OC)c1OC	x	18µM*	18%	10%[9.22 µM]	14%	x
